Assay results as given in PubChem BioAssay (NCATS).
Records with an inconclusive call do not appear. Active and inactive are the calls of the source. The call rests on the fitted dose curve; in most records, active means well fitted curve in the direction sought with a large enough effect; inconclusive means small, poorly fitted or top-dose-only effect, or another doubt; inactive means no such curve, though single readings can be large; an effect the other way counts as inactive or inconclusive.

Experiments:
[1] = tested on: CRL-7250; assay: Cytotoxic Profiling of Annotated Libraries Using Quantitative High-Throughput Screening (AID 1296008); conditions: Five cell lines viability, CellTiter-Glo ATP luminescence, 48-72 h; max response: stronger effect = lower value; further: nearly all actives have a fitted effect of over 60% in size; on max response: on the % scale 0 is the no-effect control and ±100 the full control effect
In short: (§1)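 Cytotoxicity was measured as CellTiter-Glo ATP luminescence, read after 10 min at room temperature. Compound treatment of the cells lasted 48 or 72 hr at 37 degrees Celsius in a qHTS format.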

[2] = tested on: HEK293; assay: as above; conditions: Five cell lines viability, CellTiter-Glo ATP luminescence, 48-72 h; max response: stronger effect = lower value
In short: as §1

[3] = tested on: HaCat; assay: as above; conditions: Five cell lines viability, CellTiter-Glo ATP luminescence, 48-72 h; max response: stronger effect = lower value
In short: as §1

[4] = tested on: KB-3-1; assay: as above; conditions: Five cell lines viability, CellTiter-Glo ATP luminescence, 48-72 h; max response: stronger effect = lower value
In short: as §1

[5] = tested on: NIH3T3; assay: as above; conditions: Five cell lines viability, CellTiter-Glo ATP luminescence, 48-72 h; max response: stronger effect = lower value
In short: as §1

[6] = tested on: HACAT; assay: qHTS assay to identify novel small-molecules to repurpose for Merkel cell carcinoma treatment (AID 1296009); conditions: MCC and control cell lines, CellTiter-Glo viability, 72 h; at 44.8 µM (top of the series) unless noted; further: nearly all actives have a fitted effect of over 60% in size
In short: (§2)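 72 hr, 37 degree celsius; NPC 8-pt / MIPE 11-pt dose response; compound pinned in DMSO; CellTiter-Glo, 10 min RT, luminescence; normalized to no-cell and DMSO controls.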

[7] = tested on: NIH3T3; assay: as above; conditions: MCC and control cell lines, CellTiter-Glo viability, 72 h; at 44.8 µM (top of the series) unless noted
In short: as §2

[8] = tested on: C33A; assay: Primary qHTS to identify gynecologic anti-cancer compounds using libraries of approved drugs and bioactive compounds (AID 1345084); conditions: Gynecologic cancer cell panel viability, ATPlite luminescence, 48 h; series mostly up to 57.5 µM; further: on the % scale 0 is the no-effect control and ±100 the full control effect; nearly all actives have a fitted effect of over 55% in size
In short: (§3)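 48 h compound exposure at 37 C, 5% CO2; five-point qHTS. ATPlite luminescence readout of cell ATP.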

[9] = tested on: CAOV3; assay: as above; conditions: Gynecologic cancer cell panel viability, ATPlite luminescence, 48 h; series mostly up to 57.5 µM
In short: as §3

[10] = tested on: CASKI; assay: as above; conditions: Gynecologic cancer cell panel viability, ATPlite luminescence, 48 h; series mostly up to 57.5 µM
In short: as §3

[11] = tested on: Es-2; assay: as above; conditions: Gynecologic cancer cell panel viability, ATPlite luminescence, 48 h; series mostly up to 57.5 µM
In short: as §3

[12] = tested on: HeLa; assay: as above; conditions: Gynecologic cancer cell panel viability, ATPlite luminescence, 48 h; series mostly up to 57.5 µM
In short: as §3

[13] = tested on: Hek293T; assay: as above; conditions: Gynecologic cancer cell panel viability, ATPlite luminescence, 48 h, control line for the selectivity index; series mostly up to 57.5 µM
In short: as §3

[14] = tested on: JEG-3; assay: as above; conditions: Gynecologic cancer cell panel viability, ATPlite luminescence, 48 h; series mostly up to 57.5 µM
In short: as §3

[15] = tested on: OV90; assay: as above; conditions: Gynecologic cancer cell panel viability, ATPlite luminescence, 48 h; series mostly up to 57.5 µM
In short: as §3

[16] = tested on: PA-1; assay: as above; conditions: Gynecologic cancer cell panel viability, ATPlite luminescence, 48 h; series mostly up to 57.5 µM
In short: as §3

CCC1OC(=O)C(C)CC(C)C(=O)/C(C)=C/C(C)C(=O)/C=C/C1(C)O (stereo unspecified)
inactive: outcome [1] | max response [2] -3.54% | outcome [3] | max response [4] 8.38% | outcome [5] | outcome [6] | outcome [7] | Potency [8] | Potency [9] | outcome [10] | Potency [11] | Potency [12] | Potency [13] | Potency [14] | Potency [15] | Potency [16]

COC(=O)C1=CO[C@@H](O[C@@H]2O[C@H](CO[C@@H]3O[C@H](CO)[C@@H](O)[C@H](O)[C@H]3O)[C@@H](O)[C@H](O)[C@H]2O)[C@@H]2C(CO)=CC[C@H]12
inactive: max response [1] -2.64% | max response [2] 1.28% | outcome [3] | outcome [4] | outcome [5] | outcome [6] inactive [at 17.4 µM] | outcome [7] inactive [at 17.4 µM] | Potency [8] | Potency [9] | outcome [10] | Potency [11] | Potency [12] | Potency [13] | Potency [14] | Potency [15] | Potency [16]

O=C(C[C@@H]1C(C(=O)O)=CO[C@@H](O[C@@H]2O[C@H](CO)[C@@H](O)[C@H](O)[C@H]2O)/C1=C\CO)OCCc1ccc(O)c(O)c1
inactive: max response [1] -2.34% | max response [2] 2.23% | outcome [3] | max response [4] 9.2% | outcome [5] | outcome [6] inactive [at 17.4 µM] | outcome [7] inactive [at 17.4 µM] | Potency [8] | Potency [9] | outcome [10] | Potency [11] | Potency [12] | Potency [13] | Potency [14] | Potency [15] | Potency [16]

COc1cc(/C=C/C(=O)O[C@H]2[C@@H]3C=CO[C@@H](O[C@@H]4O[C@H](CO)[C@@H](O)[C@H](O)[C@H]4O)[C@@H]3[C@@]3(CO)O[C@@H]23)ccc1O
inactive: outcome [1] | max response [2] 1.49% | outcome [3] | outcome [4] | outcome [5] | outcome [6] inactive [at 17.4 µM] | outcome [7] inactive [at 17.4 µM] | Potency [8] | Potency [9] | outcome [10] | Potency [11] | Potency [12] | Potency [13] | Potency [14] | Potency [15] | Potency [16]

COC1OC(OC)C(O)(CCC2(C)C(C)CCC3(C)C2CC(O)C(O)C32CO2)C1O (stereo unspecified)
inactive: max response [1] -2.11% | max response [2] 1.57% | outcome [3] | max response [4] 5.15% | outcome [5] | outcome [6] inactive [at 17.4 µM] | outcome [7] inactive [at 17.4 µM] | Potency [8] | Potency [9] | outcome [10] | Potency [11] | Potency [12] | Potency [13] | Potency [14] | Potency [15] | Potency [16]

C[C@@H]1CC[C@]2(C(=O)O)CC[C@]3(C)C(=CCC4[C@@]5(C)C[C@@H](O)[C@H](O)[C@@](C)(CO)C5CC[C@]43C)C2[C@H]1C (stereo partly specified)
inactive: max response [1] -10.8% | max response [2] 4.76% | outcome [3] | max response [4] 3.75% | outcome [5] | outcome [6] inactive [at 17.4 µM] | outcome [7] inactive [at 17.4 µM] | Potency [8] | Potency [9] | outcome [10] | Potency [11] | Potency [12] | Potency [13] | Potency [14] | Potency [15] | Potency [16]

C=C1C2(C)CC3C4(C)C=CC(=O)OC(C)(C)C4CCC3(C)C1(C(=O)OC)C(=O)C(C)(O)C2=O (stereo unspecified)
inactive: max response [1] -7.15% | max response [2] -101% | outcome [3] | outcome [4] | outcome [5] | outcome [6] inactive [at 17.4 µM] | outcome [7] inactive [at 17.4 µM] | Potency [8] | Potency [9] | outcome [10] | Potency [11] | Potency [12] | Potency [13] | Potency [14] | Potency [15] | Potency [16]

CC(C)NC(=O)c1ccc(C#Cc2ccncc2)cn1
inactive: max response [1] -8.3% | max response [2] -19.1% | outcome [3] | outcome [4] | outcome [5] | outcome [6] | outcome [7] | Potency [8] | Potency [9] | outcome [10] | Potency [11] | Potency [12] | Potency [13] | Potency [14] | Potency [15] | Potency [16]

CC1=CC(=O)C(=C(C)C)CC2C(C)(O)CCC12O (stereo unspecified)
inactive: outcome [1] | max response [2] -0.243% | outcome [3] | max response [4] 8.8% | outcome [5] | outcome [6] | outcome [7] | Potency [8] | Potency [9] | outcome [10] | Potency [11] | Potency [12] | Potency [13] | Potency [14] | Potency [15] | Potency [16]

CC1(C)CC[C@]2(C(=O)O[C@@H]3O[C@H](CO[C@@H]4O[C@H](CO[C@@H]5O[C@H](CO)[C@H](O)[C@H](O)[C@H]5O)[C@@H](O)[C@H](O)[C@H]4O)[C@@H](O)[C@H](O[C@@H]4O[C@H](CO)[C@@H](O)[C@H](O)[C@H]4O)[C@H]3O)[C@H](O)C[C@]3(C)C(=CCC4[C@@]5(C)CC[C@H](O[C@@H]6OC[C@@H](O)[C@H](O)[C@H]6O)[C@@](C)(C(=O)O)C5CC[C@]43C)[C@@H]2C1 (stereo partly specified)
inactive: max response [1] 2.11% | max response [2] -1.97% | outcome [3] | outcome [4] | outcome [5] | outcome [6] inactive [at 9.27 µM] | outcome [7] inactive [at 9.27 µM] | activity change, negative = cytotoxicity [8] 12.5% [at 6.55 µM] | activity change, negative = cytotoxicity [9] 1.69% [at 6.55 µM] | activity change, negative = cytotoxicity [10] -1.12% [at 6.55 µM] | activity change, negative = cytotoxicity [11] -9.51% [at 6.55 µM] | activity change, negative = cytotoxicity [12] 2.81% [at 6.55 µM] | activity change, negative = cytotoxicity [13] -1.44% [at 6.55 µM] | activity change, negative = cytotoxicity [14] -1.76% [at 6.55 µM] | activity change, negative = cytotoxicity [15] 12% [at 6.55 µM] | activity change, negative = cytotoxicity [16] 14% [at 6.55 µM]

O=C(O)Cc1cn([C@@H]2OC[C@@H](O[C@@H]3O[C@H](CO)[C@@H](O)[C@H](O)[C@H]3O)[C@H](O)[C@H]2O[C@@H]2O[C@H](CO)[C@@H](O)[C@H](O)[C@H]2O)c2ccccc12
inactive: max response [1] -0.703% | max response [2] 2.5% | outcome [3] | max response [4] 5.94% | outcome [5] | outcome [6] inactive [at 17.4 µM] | outcome [7] inactive [at 17.4 µM] | Potency [8] | Potency [9] | outcome [10] | Potency [11] | Potency [12] | Potency [13] | Potency [14] | Potency [15] | Potency [16]
